Assay outcomes from PubChem.
Most compounds without a hit are left out; they make up all but 21% or so of the library.
HCV inh – qHTS Assay for Inhibitors of Hepatitis C Virus (HCV). Huh7.5.1 HCVcc-Cre infection, luciferase reporter, 44 h. Potency, µM (doses to about 41.8 µM), inactives show top-dose activity change, negative = inhibition, usual class: inhibitors. hit rate 3.4% among 340,000; also: potency is read from the fitted curve at half-maximal effect; % is scaled to controls: 0 for no effect and ±100 for the full control effect
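HCVcc-Cre virus at an moi near 0.5 was added right after compound to cells cultured 4 h from seeding (1,000 cells/well). Luciferase activity was determined 44 h later, 15 min after substrate addition at RT.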
HCMV inh – qHTS Assay for inhibitors of the human cytomegalovirus (HCMV); AID 1259415, 2018; HFF cells, HCMV-luciferase reporter, 72 h; active compounds read low; hit rate 4.5% among 410,000; activity change, negative = inhibition, % at 57.5 µM; in the data active = activity change below about -60%; inconclusive = no clear call, values can overlap the other calls; inactive = above about -39%; also: % is scaled to controls: 0 for no effect and ±100 for the full control effect
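Cell-based, HFFs, 1000 cells/well, 16 h 37C; cpds in DMSO + HCMV-luc, MOI 1 PFU/cell; 72 h 37C; OneGlo luminescence after 5 min RT; norm. to buffer vs Salinomycin 10uM.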
Shiga inhibitor – A qHTS for Small Molecule Inhibitors of Shiga Toxin. Vero cells, Shiga toxin protein synthesis inhibition reporter. inhibition, % at 38.7 µM. hit rate 9.2% among 290,000. AID 2315, 2010; in the data active = inhibition mostly above about 28%, no sharp cut-off; inactive = mostly below about 43%; also: 0% is about no effect
Pf growth 96h – Primary qHTS for delayed death inhibitors of the malarial parasite plastid, 96 hour incubation; Potency, µM (top dose mostly 28.7 µM), without a hit: top-dose activity change, negative = inhibition, most hits filed as inhibitors; hit rate 6.9% among 320,000; P. falciparum luciferase reporter growth, 96 h; also: potency is read from the fitted curve at half-maximal effect; % is scaled to controls: 0 for no effect and ±100 for the full control effect
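Delayed-death screen, second-generation endpoint: infected erythrocytes, 2% hematocrit, 0.05% parasitemia final; 96 hours at 37 C, 5% CO2; luciferase detection reagent; luminescence decrease equals reduced growth.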
Pf growth 48h – Primary qHTS for delayed death inhibitors of the malarial parasite plastid, 48 hour incubation | P. falciparum luciferase growth in erythrocytes, 48 h | Potency, µM (doses to about 28.7 µM), inactives show top-dose activity change, negative = inhibition, actives largely listed as inhibitors | hit rate 5.9% among 310,000; also: potency is read from the fitted curve at half-maximal effect; % is scaled to controls: 0 for no effect and ±100 for the full control effect
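Luciferase-expressing parasites in RBCs, 2% Hct / 0.1% parasitemia final; RPMI 1640 + 0.5% Albumax; 37 C, 5% CO2, one generation; luminescence read-out, lower signal = inhibition.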
CHX counter – Cycloheximide Counterscreen for Small Molecule Inhibitors of Shiga Toxin; max response, %; cell reporter, cycloheximide protein synthesis inhibition counterscreen; hit rate 12% among 300,000; in the data active = max response mostly above about 13%, no sharp cut-off; inactive = mostly below about 14%; also: read at 38.3 µM for the half of the compounds with a filed dose; 0% is about no effect
Active calls of the source: *; [ ] = remark or other dose. Unless noted, calls follow the shape of the dose curve; as a rule, active = well fitted inhibition curve with a large enough effect; inconclusive = small, poorly fitted or top-dose-only effect, or another doubt; inactive = no such curve, though single readings can be large or run the other way.

Cc1ccc(NC(=O)CCn2c(=S)oc3ccccc32)cc1 was read as HCV inh -22%, HCMV inh 16, Shiga inhibitor -10, Pf growth 96h inconclusive, Pf growth 48h -16% and CHX counter -3.
Screening CCOC(=O)[C@H]1[C@H]2COc3cc(OC)ccc3[C@@H]2N2C(=O)c3cc(OC)ccc3NC(=O)[C@@]12C returned HCV inh inconclusive, HCMV inh -12, Pf growth 96h 6.6µM* and Pf growth 48h 1.3µM*.
Cc1ccccc1-n1c(C)cc(/C=C(\C#N)C(=O)NCC2CCCO2)c1C (centres undefined) was read as HCV inh -17%, HCMV inh inconclusive, Shiga inhibitor 123*, Pf growth 96h 8.3µM*, Pf growth 48h -77% and CHX counter 65*.
Cc1nc2cc(Nc3ccncc3)ccc2s1 was read as HCV inh 9%, HCMV inh -13, Shiga inhibitor -7, Pf growth 96h inconclusive, Pf growth 48h -16%[5.75 µM] and CHX counter -2.
`Cc1cc(C)c2sc(N(CCCN(C)C)C(=O)c3ccc(Br)s3)nc2c1` gave HCV inh 13µM*, HCMV inh -39, Shiga inhibitor -12, Pf growth 96h inconclusive, Pf growth 48h inconclusive and CHX counter -3.
For COc1cccc(OC)c1C(=O)Nc1ccc2c(c1)N(S(=O)(=O)c1cccs1)CCC2 the results were HCV inh -21%, HCMV inh -36, Shiga inhibitor -3, Pf growth 96h 4%, Pf growth 48h inconclusive and CHX counter -3.
`O=C(COc1ccc2c3c(c(=O)oc2c1)CCCC3)NCCCN1CCOCC1` gave HCV inh 7%, HCMV inh -32, Shiga inhibitor -3, Pf growth 96h 4%, Pf growth 48h -13% and CHX counter -2.
`CCCCCCc1nc2ccccc2c(=O)n1N` gave HCV inh 11%, HCMV inh -21, Shiga inhibitor 21, Pf growth 96h inconclusive, Pf growth 48h 17% and CHX counter 21.
COc1ccc(N(CC(=O)Nc2ccccc2C(=O)N2CCCC2)S(=O)(=O)c2ccccc2)cc1 was read as HCV inh 17%, HCMV inh -13, Shiga inhibitor -17, Pf growth 96h 17%, Pf growth 48h inconclusive and CHX counter 2.
Oc1ccc(Nc2nccc3[nH]c(-c4ccccc4)cc23)cc1 was read as HCMV inh -1.
`Cc1ncc(CO)c2c1Oc1nc(-c3ccccc3)nc(SCC(=O)N3CCOCC3)c1C2` gave HCV inh inconclusive, HCMV inh -33, Shiga inhibitor -7, Pf growth 96h -19%, Pf growth 48h inconclusive and CHX counter -11.
Cc1cccc(NC(=O)C(=O)NCCCc2ccccc2)c1 was read as HCV inh -4%, HCMV inh 141, Shiga inhibitor 51*, Pf growth 96h -22%, Pf growth 48h 62% and CHX counter 50*.
`COc1ccc(N(CC(=O)N/N=C/c2ccccc2F)S(=O)(=O)c2ccccc2)cc1` gave HCV inh inconclusive, HCMV inh -77*, Shiga inhibitor -6, Pf growth 96h inconclusive, Pf growth 48h -30%[0.00184 µM] and CHX counter -3.
Screening CC(C)C(=O)Nc1cccc(-c2nc3ccccc3o2)c1 returned HCV inh inconclusive, HCMV inh -12, Shiga inhibitor 11, Pf growth 48h 25% and CHX counter 5.
For CC(=O)N1N=C(c2ccco2)CC1c1ccc(Cl)o1 (centres undefined) the results were HCV inh 7%, HCMV inh -8, Shiga inhibitor 3, Pf growth 96h 0%, Pf growth 48h 24% and CHX counter 0.
`NC(=O)N/N=C\c1cc(Br)ccc1O` gave HCV inh 17%, HCMV inh 19, Shiga inhibitor -8, Pf growth 96h 17%, Pf growth 48h -15% and CHX counter 2.
For O=C(CSc1n[nH]c(-c2ccccc2)n1)Nc1ncc(Br)cc1Br the results were HCV inh -26%, HCMV inh -28, Shiga inhibitor -22, Pf growth 96h 2.9µM*, Pf growth 48h 7% and CHX counter -1.
`BrC(=C\c1ccccc1)/C=N/Nc1nc2ccccc2[nH]1` gave HCV inh inconclusive, HCMV inh -32, Shiga inhibitor 104*, Pf growth 96h inconclusive, Pf growth 48h -97% and CHX counter 75*.
Screening C[C@@H]1CN([C@@H](C)CO)C(=O)c2ccccc2-c2ccccc2CO[C@@H]1CN(C)Cc1ccc(Cl)c(Cl)c1 returned HCMV inh -3.
For Oc1ccccc1/C=N/NP(=S)(c1ccccc1)c1ccccc1 the results were HCV inh -1%, HCMV inh -25, Shiga inhibitor 23, Pf growth 96h inconclusive, Pf growth 48h inconclusive and CHX counter 14.
For CCOc1ccccc1N(CC(=O)N(C)Cc1ccccc1)S(=O)(=O)c1ccccc1 the results were HCV inh -15%, HCMV inh inconclusive, Shiga inhibitor 58*, Pf growth 96h 7%, Pf growth 48h inconclusive and CHX counter 26.
Screening CSCCC(NC(=O)c1ccccc1)C(=O)N1CCN(C(=O)c2ccccc2)CC1 (centres undefined) returned HCV inh -24% and HCMV inh -31.
For Cc1ccc(C2=NN(C(=O)c3cccs3)C(c3ccccc3O)C2)cc1 (centres undefined) the results were HCV inh 2%, HCMV inh -61*, Shiga inhibitor 22, Pf growth 96h 24%, Pf growth 48h inconclusive and CHX counter 22*.
C[C@H](NC(=O)c1[nH]cnc1C(=O)Nc1ccc(CNC(=O)OC(C)(C)C)cc1)C(=O)OCc1ccccc1 was read as HCV inh inconclusive, HCMV inh 20, Shiga inhibitor -8, Pf growth 96h 30%, Pf growth 48h 9.3µM* and CHX counter -3.
For COc1ccc(-c2nc(NC(=O)c3n[nH]c(=O)c4ccccc34)sc2C)cc1 the results were HCV inh inconclusive, HCMV inh -60*, Shiga inhibitor 2, Pf growth 96h -28%, Pf growth 48h 7% and CHX counter -3.
Screening O=C(NCC1CCCCC1)C12CN(Cc3ccccc3)CC1C(c1cccc([N+](=O)[O-])c1)=NO2 (centres undefined) returned HCV inh 21%, HCMV inh 36, Shiga inhibitor 14, Pf growth 96h inconclusive, Pf growth 48h 1.7µM* and CHX counter -1.
`C[C@]12CCC[C@H](O1)[C@H]([C@@H](O)c1ccccc1)O2` gave HCV inh 2%, Pf growth 96h 11% and Pf growth 48h -11%.
Screening O=C(Nc1ccc(-c2noc(CCc3ccccc3)n2)cc1)c1ccco1 returned HCV inh inconclusive, HCMV inh -88*, Shiga inhibitor 85*, Pf growth 96h inconclusive, Pf growth 48h inconclusive and CHX counter 58*.
O=C(Nc1ccccc1)NC1CCCCC1 was read as HCV inh -10%, HCMV inh 12, Shiga inhibitor 49*, Pf growth 96h 45% and CHX counter 51*.
